High-throughput results (PubChem BioAssay)
ADAM10 inh – ADAM10 inhibition, QFRET primary screen; O14672; 0.62% of 370,000 active; recombinant ADAM10, EDANS/DABCYL FRET peptide cleavage, 3 h; inhibition, % at 7 µM;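 active = inhibition above a per-campaign cutoff equal to the mean of compounds falling between control-based bounds plus 3 SD, cut at about 20% in these data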;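 also: 0% = DMSO wells while the 100% control is not disclosed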
GRIN3A LBD mod – modulators (binders) of human NR3A ligand-binding domain. NR3A LBD differential scanning fluorimetry, Tm shift; 0% = protein alone, 100% = glycine-bound protein. Tm shift relative to glycine control, % at 25 µM. 2.5% of 340,000 active. AID 1259313;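 active = melting temperature shift of at least 10% of the positive control shift, at one fixed dose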
rCAG RNA binder – r(CAG) repeat RNA binding; TO-PRO-1 dye displacement fluorescence; inhibition, % at 3 µM; 1.3% of 370,000 active;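 active = inhibition above the plate cutoff, the mean of all test compounds on that plate plus 3 SD, cut at about 35% in these data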;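 also: 0% = DMSO alone and 100% = 100 µM mitoxantrone as full dye displacement; higher means more dye released from RNA so lower well fluorescence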
ADAM17 inh – inhibits human ADAM17 | recombinant ADAM17, EDANS/DABCYL FRET peptide cleavage | inhibition, % at 6.95 µM | 0.83% of 370,000 active | AID 720648;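 active = inhibition above the mean of compounds lying between control limits plus 3 SD, set per campaign, cut at about 8.5% in these data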;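 also: 0% = DMSO-only wells as the low control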
proKLK7 act – activates the human kallikrein-7 zymogen. P49862. purified proKLK7, EDANS-DABCYL substrate fluorescence; 100% is mature enzyme control, 0% vehicle. activation, % at 7 µM. 0.9% of 370,000 active. AID 652039;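 active = activation above the mean of all tested compounds plus 3 SD, computed per campaign excluding outliers beyond control limits, cut at about 13% in these data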
Target sequence (P49862 whole entry, looked up): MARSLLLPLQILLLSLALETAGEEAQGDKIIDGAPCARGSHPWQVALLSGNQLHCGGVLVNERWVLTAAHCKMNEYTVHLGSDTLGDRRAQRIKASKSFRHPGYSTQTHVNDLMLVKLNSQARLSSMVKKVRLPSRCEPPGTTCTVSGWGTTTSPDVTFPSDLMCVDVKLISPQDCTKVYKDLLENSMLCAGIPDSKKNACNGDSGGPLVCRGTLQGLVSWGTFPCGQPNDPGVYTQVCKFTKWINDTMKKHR
AHR activator – activates the human aryl hydrocarbon receptor. 2.5% of 320,000 active. AHR-responsive luciferase reporter cells, luminescence. activation, % at 5 µM. P35869; in the data active = activation above about 47%;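 also: 0% = vehicle wells and 100% = reference agonist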
proKLK7 act conf – confirmation of human kallikrein-7 zymogen activators; AID 686949; 68% of 3,200 active; purified proKLK7, EDANS-DABCYL substrate fluorescence; scaled: vehicle 0, mature enzyme 100; activation, % at 7 µM; shares compounds with proKLK7 act;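 active = activation, as change over the incubation, above the mean of all tested compounds plus 3 SD, cut at about 13% in these data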
EDANS interfere – fluorescence interference counter-screen for KLK7 activators. shares compounds with proKLK7 act. EDANS-DABCYL substrate fluorescence interference, no enzyme, 4 h; solvent 0%, active enzyme control 100%. activation, % at 7 µM. AID 686952. 80% of 3,200 active;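 active = activation above the all-compound mean plus 3 SD, ignoring values outside control-based bounds, cut at about 4.8% in these data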;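 also: value is the 4 h activation minus the activation read at time zero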
EDANS interf – counter-screen for kallikrein-7 activators: EDANS-DABCYL interference, dose response; shares compounds with proKLK7 act; EDANS-DABCYL peptide fluorescence interference, no enzyme; 20% of 250 active; AID 720493; EC50, µM;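 active = compounds that raise the fluorescence signal in this interference counterscreen, with EC50 at or below 10 µM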;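 also: intact quenched peptide substrate alone read at 355 nm excitation and 520 nm emission; signal is fluorescence gain from T0 to T4 after four hours at room temperature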
* hit, by the source's call. Rows were chosen to be rich in hits. Some 7% of all compounds tested hit in one or more screens of this group.

Screening COc1cccc2c3c(c(C)nc12)CC(C)O3 (stereo not given) returned ADAM10 inh -268, GRIN3A LBD mod 0, rCAG RNA binder -37, ADAM17 inh -105, proKLK7 act 48*, AHR activator 0, proKLK7 act conf 8 and EDANS interfere 12*.
For Cc1ccc2nc3c(cc(C(=O)NCC4CCCO4)c(=N)n3C3CCCC3)c(=O)n2c1 (stereo not given) the results were ADAM10 inh inactive, GRIN3A LBD mod -2, rCAG RNA binder -2, ADAM17 inh inactive, proKLK7 act 81*, AHR activator 5, proKLK7 act conf 72* and EDANS interfere 81*.
Screening COC(=O)c1cc(=O)c2cccc(OC)c2[nH]1 returned ADAM10 inh inactive, GRIN3A LBD mod 0, rCAG RNA binder 0, ADAM17 inh -320, proKLK7 act 196*, AHR activator 5, proKLK7 act conf 77* and EDANS interfere 77*.
Screening CCOC(=O)COc1ccc2c(c1)C(=O)CC1(CCN(C(C)=O)CC1)O2 returned ADAM10 inh inactive, GRIN3A LBD mod 0, rCAG RNA binder -2, ADAM17 inh inactive, proKLK7 act 22*, AHR activator 0, proKLK7 act conf 26* and EDANS interfere 43*.
`Cc1nc2c(C(=O)O)cnn2c(C)c1Cc1ccccc1F` gave ADAM10 inh -56, GRIN3A LBD mod 0, rCAG RNA binder 2, ADAM17 inh -21, proKLK7 act 0 and AHR activator 0.
For O=C(O)c1cc2ccc3ccccc3c2oc1=O the results were ADAM10 inh inactive, GRIN3A LBD mod -2, rCAG RNA binder 4, ADAM17 inh inactive, proKLK7 act 31*, AHR activator 19, proKLK7 act conf 79* and EDANS interfere 82*.
c1coc(CNc2nc3ccccc3s2)c1 was read as ADAM10 inh 11, GRIN3A LBD mod 1, rCAG RNA binder 2, ADAM17 inh 2, proKLK7 act -1 and AHR activator 21.
Screening Cc1cc(NCC2CCCO2)n2c(nc3ccccc32)c1C#N (stereo not given) returned ADAM10 inh inactive, GRIN3A LBD mod -1, rCAG RNA binder -3, ADAM17 inh -305, proKLK7 act 16*, AHR activator 13, proKLK7 act conf 44* and EDANS interfere 34*.
Screening Cc1nn(-c2ccccn2)c2nc(-c3cccs3)cc(C(=O)N3CCOCC3)c12 returned ADAM10 inh inactive, GRIN3A LBD mod 0, rCAG RNA binder -4, ADAM17 inh inactive, proKLK7 act 23*, AHR activator -3, proKLK7 act conf 32*, EDANS interfere 26* and EDANS interf >70.
CCC1CCCCN1Cc1c(O)ccc2c(=O)c(-c3ccccc3OC)coc12 (stereo not given) was read as ADAM10 inh inactive, GRIN3A LBD mod 0, rCAG RNA binder 5, ADAM17 inh -481, proKLK7 act 35*, AHR activator 2, proKLK7 act conf 51* and EDANS interfere 71*.
Screening COC(=O)COc1ccc(-c2ccc(F)cc2)cc1C=O returned ADAM10 inh -72, GRIN3A LBD mod 2, rCAG RNA binder -1, ADAM17 inh -23, proKLK7 act 13*, AHR activator 1, proKLK7 act conf -26 and EDANS interfere -30.
`CCOc1c2ccc(C(=O)NCc3ccc(OC)cc3)cc2nn1CCOC` gave ADAM10 inh inactive, GRIN3A LBD mod 1, rCAG RNA binder -3, ADAM17 inh -246, proKLK7 act 13*, AHR activator 1, proKLK7 act conf -4 and EDANS interfere -5.
Screening CCc1cc(=O)oc2c3c(cc(OCC(=O)NCCCC(=O)O)c12)OC(C)(C)CC3 returned ADAM10 inh inactive, GRIN3A LBD mod -1, rCAG RNA binder 3, ADAM17 inh inactive, proKLK7 act 29*, AHR activator -1, proKLK7 act conf 65* and EDANS interfere 65*.
O=c1c2ccccc2n(CC(O)CN2CCCCC2)c2ccccc12 (stereo not given) was read as ADAM10 inh inactive, GRIN3A LBD mod 1, rCAG RNA binder 3, ADAM17 inh -312, proKLK7 act 34*, AHR activator 0, proKLK7 act conf 29* and EDANS interfere 29*.
C=C(C)C1CC=C(C)/C(=N\NC(=O)CNc2cccc3ccccc23)C1 (stereo not given) was read as ADAM10 inh -353, GRIN3A LBD mod -3, rCAG RNA binder 8, ADAM17 inh -116, proKLK7 act 25*, AHR activator 12, proKLK7 act conf 6 and EDANS interfere 6.8*.
O=C(N/N=C/c1cccc(OCc2ccccc2)c1)c1ccc(Br)cc1 was read as ADAM10 inh -1, GRIN3A LBD mod 1, rCAG RNA binder 2, ADAM17 inh 0, proKLK7 act 1 and AHR activator 2.
COc1ccc(S(=O)(=O)N2CCCCC2)cc1NC(=O)C1CC(=O)N(Cc2ccccc2)C1 (stereo not given) was read as ADAM10 inh -9, GRIN3A LBD mod -1, rCAG RNA binder 4, ADAM17 inh 2, proKLK7 act 1 and AHR activator 2.
Screening O=C1N[C@@H](Cc2ccccc2)COC(=O)[C@@H](Cc2ccc(F)cc2)C/C=C\C[C@@H]1CC(=O)N(CCO)Cc1ccccc1 returned ADAM10 inh 14, GRIN3A LBD mod -8, rCAG RNA binder 5, ADAM17 inh 4, proKLK7 act 0 and AHR activator 0.
For CC(=O)c1ccc(-c2ccc(C(=O)N(C)Cc3nc4ccccc4c(=O)[nH]3)o2)cc1 the results were ADAM10 inh inactive, GRIN3A LBD mod 1, rCAG RNA binder 4, ADAM17 inh -440, proKLK7 act 26*, AHR activator 3, proKLK7 act conf -2 and EDANS interfere -12.
`Brc1ccc(-c2csc(N3CCNCC3)n2)cc1` gave ADAM10 inh 4 and ADAM17 inh 1.
Cn1ccc(-c2ccccc2)n1 was read as ADAM10 inh -13, GRIN3A LBD mod 1, rCAG RNA binder -2, ADAM17 inh -7, proKLK7 act 0 and AHR activator -1.
COc1cccc(C2=CC(c3ccc(C)cc3)n3ncnc3N2)c1 (stereo not given) was read as AHR activator 15.
